About 330 (14%) of roughly 2,300 compounds showed activity. Only a sample is shown. Unmarked numbers belong to inactive results.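 Rule for the calls: active = median modified Z-score above 1.96; inactive = 1.96 or below.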
These molecules were tested on HepG2 Srxn1-GFP reporter cells (+30 nM CDDO-Me) (assay: Srxn1-GFP intensity median modified Z-score relative to plate median; higher = stronger NRF2 / oxidative stress reporter activation, active = hit call of the paper). Conditions: 10 µM; exposure time: 24h.
Outline: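 The per-plate modified Z-score of GFP intensity, taken as a median across replicates, is what each value represents. Three replicate plates of HepG2 Srxn1-GFP BAC reporter cells were exposed for 24 h to an NRF2 activator at 30 nM combined with compound at 10 μM (≤0.1% DMSO). Cytoplasmic GFP per cell was read from confocal images, excluding any with under 100 cells, and scaling used 1.4826 × median absolute deviation.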

Row | SMILES | Srxn1-GFP intensity median modified Z-score
1 | CC[C@H]1OC(=O)C(C)[C@@H](O[C@H]2C[C@@](C)(OC)[C@@H](O)[C@H](C)O2)[C@H](C)[C@@H](O[C@@H]2O[C@H](C)C[C@H](N(C)C)[C@H]2O)[C@](C)(O)C[C@@H](C)[C@@H]2N[C@@H](COCCOC)O[C@H]([C@H]2C)[C@]1(C)O (stereo partly specified) [euspeclibcmpd652] | -0.125
2 | CN[C@@H]1C(OC2[C@H](O[C@H]3[C@H](O)[C@@H](O)[C@H](N=C(N)N)[C@@H](O)[C@@H]3N=C(N)N)OC(C)[C@]2(O)CO)OC(CO)C(O)C1O (stereo partly specified) [euspeclibcmpd500] | 0.194
3 | Cn1nnnc1SC=C1CSC2C(NC(=O)C(O)c3ccccc3)C(=O)N2C1C(=O)O (stereo not drawn) [euspeclibcmpd2229] | -0.103
4 | CC1=CC(=O)c2ccccc2C1=O [euspeclibcmpd446] | 5.02 (active)
5 | CC1(C)CC2C(=O)CCC3OC3(C)CCC21 (stereo unspecified) [euspeclibcmpd2011] | -0.362
6 | Cn1nnnc1SC=C1CSC2C(NC(=O)C(OC=O)c3ccccc3)C(=O)N2C1C(=O)O (stereo unspecified) [euspeclibcmpd2340] | 0.482
7 | COC(=O)C1=C(C)N=C(C)C(C(=O)OCCN(C)Cc2ccccc2)C1c1cccc([N+](=O)[O-])c1 (stereo not drawn) [euspeclibcmpd393] | -0.375
8 | CC(C)=CC1C(CO)C1(C)C (stereo unspecified) [euspeclibcmpd1789] | 2.3 (active)
9 | C=C1C[C@]23C[C@@]1(O)CC[C@H]2[C@@]12C=C[C@H](O)[C@@](C)(C(=O)O1)[C@H]2C3C(=O)O (stereo partly specified) [euspeclibcmpd1408] | 0.616
10 | CCCC(=O)O[C@]1(C(=O)CO)CCC2[C@@H]3CC=C4CC(=O)CC[C@]4(C)C3[C@@H](O)C[C@@]21C (stereo partly specified) [euspeclibcmpd566] | -0.863
11 | C[N+](C)(C)CCOP(=O)(O)OP(=O)(O)OC[C@H]1OC(n2ccc(=N)[nH]c2=O)[C@H](O)[C@@H]1O (stereo partly specified) [euspeclibcmpd812] | -0.665
12 | COc1ccc(-c2cc(=O)c3c(O)c(OC)c(OC)c(OC)c3o2)cc1 [euspeclibcmpd2317] | 0.184
13 | CC(C)(C)O[C@H]1C[C@@H](O)C1 | 1.93
14 | CC(=O)N=c1[nH]cc([N+](=O)[O-])s1 [euspeclibcmpd793] | 0.152
15 | COC1=CC(=O)C(C(=O)c2ccccc2)=CC1=O [euspeclibcmpd1986] | -0.559
16 | COc1ccc(C(=O)NCc2ccc(OCCN(C)C)cc2)cc1OC [euspeclibcmpd1095] | 0.331
17 | O=c1[nH]c(=O)n(C2C[C@@H](O)[C@@H](CO)O2)cc1F (stereo partly specified) [euspeclibcmpd516] | 1.56
18 | CN(CCOC(c1ccccc1)c1ccccc1)S(C)(=O)=O | 1.57
19 | N=c1[nH]cnc2c1ncn2C1O[C@H](COP(=O)(O)O)[C@@H](O)[C@H]1O (stereo partly specified) [euspeclibcmpd330] | -0.321
20 | O=C(O)C1=C(CSc2nnnn2CS(=O)(=O)O)CSC2C(NC(=O)C(O)c3ccccc3)C(=O)N12 (stereo unspecified) [euspeclibcmpd2255] | 0.114
21 | COCCCCC(=NOCCN)c1ccc(C(F)(F)F)cc1 [euspeclibcmpd828] | -0.302
22 | CC(=O)OCC(=O)[C@@]12OC(C)(C)O[C@@H]1CC1C3CC(F)=C4CC(=O)C=C[C@]4(C)[C@@]3(F)[C@@H](O)C[C@@]12C (stereo partly specified) [euspeclibcmpd130] | -0.571
23 | CCCCCc1c2c(cc(O)c1C(=O)O)OC(=O)c1c(cc(OC)cc1C(=O)CCCC)O2 [euspeclibcmpd1731] | 4.46 (active)

Row | SMILES | Srxn1-GFP intensity median modified Z-score
24 | CC1(C)OC2CC3C4CC(F)=C5CC(=O)CCC5(C)C4C(O)CC3(C)C2(C(=O)CO)O1 (stereo not drawn) [euspeclibcmpd1953] | -0.815
25 | CC(C)(C)NC[C@@H](O)COc1nsnc1N1CCOCC1 [euspeclibcmpd295] | -0.119
26 | N=c1[nH]c(=O)[nH]cc1F [euspeclibcmpd698] | 1.2
27 | CCCCC(=O)N(Cc1ccc(-c2ccccc2-c2nn[nH]n2)cc1)C(C(=O)O)C(C)C (stereo unspecified) [euspeclibcmpd719] | -1.02
28 | O=C1CC(=O)c2c(c(O)c3ccccc3c2O)C1=O [euspeclibcmpd1727] | 8.98 (active)
29 | N=c1[nH]c(=O)c2ncn(CCC(CO)CO)c2[nH]1 [euspeclibcmpd464] | 0.273
30 | CC(=O)N=c1[nH]nc(S(N)(=O)=O)s1 [euspeclibcmpd48] | 0.382
31 | NC(=O)CN1CCCCCCC1=O | 0.32
32 | Oc1cn2c(n1)Nc1ccc(Cl)c(Cl)c1C2 [euspeclibcmpd824] | -0.784
33 | CCOC(=O)OC(C)OC(=O)C1N2C(=O)C(NC(=O)C(N)c3ccccc3)C2SC1(C)C (stereo unspecified) [euspeclibcmpd983] | 0.627
34 | O=C(O)C1O[C@@H](Oc2cc3oc(-c4ccccc4)cc(=O)c3c(O)c2O)[C@H](O)[C@@H](O)[C@@H]1O (stereo partly specified) [euspeclibcmpd2123] | -0.648
35 | COc1ccc(CCN(C)CCCC(C#N)(c2ccc(OC)c(OC)c2)C(C)C)cc1OC (stereo unspecified) [euspeclibcmpd958] | 5.38 (active)
36 | O=c1[nH]cnc2[nH]cnc12 [euspeclibcmpd1584] | 0.249
37 | S=C=Nc1ccc(N=C=S)cc1 [euspeclibcmpd1177] | 20.6 (active)
38 | O=C(Nc1ccc([N+](=O)[O-])cc1Cl)c1cc(Cl)ccc1O [euspeclibcmpd562] | 2.35 (active)
39 | O=C(O)c1ccc(S(=O)(=O)N(Cl)Cl)cc1 [euspeclibcmpd144] | -0.332
40 | CC1CCC2(C(=O)O)CCC3(C)C(=CCC4C5(C)CC(O)C(O)C(C)(CO)C5CCC43C)C2C1C (stereo unspecified) [euspeclibcmpd1959] | -0.237
41 | O=C(O[C@@H]1Cc2c(O)cc(O)cc2OC1c1cc(=O)c(O)c2c(O)c(O)cc(C3Oc4cc(O)cc(O)c4C[C@H]3O)c2c1)c1cc(O)c(O)c(O)c1 (stereo partly specified) [euspeclibcmpd1583] | -0.77
42 | COc1cc(OC)c2c(c1Cl)OC1(C(=O)CC(=O)CC1C)C2=O (stereo unspecified) [euspeclibcmpd1388] | -0.00204
43 | O=S(=O)(O)c1cc(N=C=S)ccc1C=Cc1ccc(N=C=S)cc1S(=O)(=O)O [euspeclibcmpd1825] | -0.132
44 | CC1=C(SC2CNC(C(=O)N(C)C)C2)C(C(=O)O)N2C(=O)[C@H]([C@@H](C)O)[C@@H]12 (stereo partly specified) [euspeclibcmpd460] | -0.758
45 | CC(C)(S)C(N)C(=O)O (stereo not drawn) [euspeclibcmpd968] | 0.0726
46 | Cc1cc(C)cc(-c2nnc(SCc3csc(Nc4ccccc4)n3)o2)c1 | 0.289
